Here are results for 43 compounds from PubChem BioAssay AID720641 (ICCB-Longwood Screening Facility, Harvard Medical School, 2013).

Structures are written as SMILES. Among all 170,000 compounds or so, about 900 (0.53%) were called active.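 The calls were made as follows: active = relative growth at most 50% at the other temperature and 20+ points below 30 °C, or under 10% at both; inactive = the rest, inconclusive results apart.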 The full list was thinned out, with actives kept by preference.

This experiment in a line: S. aureus growth inhibition at 42 and 30 °C, primary screen, LtaS inhibitor project, RN4220, two temperatures (AID 720641). The settings on record: OD600, 20 h, 42 °C, stronger effect = lower value.

With `CCOc1ccc(CNC(=O)c2ccc(CS(=O)c3ccccc3)o2)cc1` (stereo unspecified), the relative growth was 101% (inactive). Besides, the relative growth (measured here: growth at 30 °C) was 79.9%.

As for `c1ccc2cc3cnccc3cc2c1`, the relative growth was 3.61% (active). The relative growth (measured here: growth at 30 °C) was 2.36%.

With `CC(=O)N1CC(C(=O)Nc2cccc(-c3nnc4n3CCCCC4)c2)Oc2ccccc21` (stereo unspecified), the relative growth is 78.4% (inactive). Besides, the relative growth (measured here: growth at 30 °C) is 92.9%.

As for `Oc1ccc(-c2cccc(-c3ccc(O)cc3)c2)cc1`, the relative growth is 97.5% (inactive). Also, the relative growth (measured here: growth at 30 °C) was 59.9%.

`O=C(Oc1ccc2oc(=O)sc2c1)c1ccccc1`: the relative growth is 92.5% (inactive). Besides, the relative growth (measured here: growth at 30 °C) turned out to be 94%.

`FC(F)(F)c1cc(-c2ccc(Br)cc2)n[nH]1`: the relative growth was 8.64% (active). Further, where the note is “measured here: growth at 30 °C”, the relative growth was found to be 4.24%.

On to `CCOC(=O)c1c(C)csc1NC(=O)CC(=O)C(F)(F)F`, for which the relative growth was 2.75% (active). The relative growth (measured here: growth at 30 °C) amounted to 4.35%.

For `O=C(Nc1nnc(C2CC2)s1)c1cc(Cl)sc1Cl`, the relative growth is 77.4% (inactive). Moreover, the relative growth (measured here: growth at 30 °C) was determined as 68.7%.

`CN1CCC(N(C)C(=O)Nc2c[nH]c3ccccc23)CC1`: the relative growth was 3.18% (active). The relative growth (measured here: growth at 30 °C) was 6.3%.

For `CC1CCCCN1S(=O)(=O)c1ccc(I)cc1` (stereo unspecified), the relative growth was 103% (inactive). Besides, the relative growth (measured here: growth at 30 °C) stood at 105%.

Consider `O=S(=O)(Cc1ccccc1)CC(O)COc1ccc(OC(F)(F)F)cc1` (stereo unspecified), for which the relative growth is 102% (inactive). Also, the relative growth (measured here: growth at 30 °C) turned out to be 85%.

For the compound `CCc1nnc(NC(=O)C2CCCN2S(=O)(=O)c2ccccc2)s1` (stereo unspecified), the relative growth is 119% (inactive). For the same compound, for the setting “measured here: growth at 30 °C”, the relative growth was 89.3%.

Consider `Cc1ccc(NC(=O)c2nc(S(=O)(=O)Cc3cccc(C)c3)ncc2Cl)cc1`, for which the relative growth was 8.42% (active). Also, where the note is “measured here: growth at 30 °C”, the relative growth was 21.7%.

For the compound `CCOC(=O)N1CCC(N(CCOC)C(=S)Nc2ccccc2F)CC1`, the relative growth is 83.6% (inactive). Further, the relative growth (measured here: growth at 30 °C) was 74.7%.

Take `O=C(Nc1ccc(Cl)c(Cl)c1)Nc1ccnn1C1CCCCC1`: the relative growth is -0.5% (active). Where the note is “measured here: growth at 30 °C”, the relative growth was -0.69%.

As for `O=C(Cc1n[nH]c(=O)c2ccccc12)N/N=C/c1ccc(-c2ccc(Br)cc2)o1`, the relative growth is 95.6% (inactive). In addition, the relative growth (measured here: growth at 30 °C) was 86.9%.

Consider `Nc1cc(C(F)(F)F)ccc1-n1cccn1`, for which the relative growth is 92.8% (inactive). Moreover, the relative growth (measured here: growth at 30 °C) amounted to 95.4%.

Regarding `CCOC(=O)c1oc2ccccc2c1N=Cc1c(O)n(CC)c(=S)n(CC)c1=O`, the relative growth is 99% (inactive). For the same compound, the relative growth (measured here: growth at 30 °C) was determined as 93.3%.

Take `CCOC(=O)Nc1nc2c(ccc3ccccc32)s1`: the relative growth was 92.4% (inactive). In addition, under “measured here: growth at 30 °C”, the relative growth was found to be 91.2%.

With `COC(=O)CN1C(=O)CSc2ccc(S(=O)(=O)Nc3cc(C)ccc3C)cc21`, the relative growth was 112% (inactive). The relative growth (measured here: growth at 30 °C) came out at 94%.

With `CN(C)/N=C/c1ccc(OC(=O)c2ccco2)cc1`, the relative growth was 91.3% (inactive). Further, under “measured here: growth at 30 °C”, the relative growth came to 89.5%.

In the case of `CSc1ccc(Cl)c(C(=O)OCC(=O)N2CCC(C)CC2)c1`, the relative growth is 102% (inactive). Further, the relative growth (measured here: growth at 30 °C) was 82%.

With `Cc1ccc2nc(CN3CCc4sccc4C3c3cccs3)cn2c1` (stereo unspecified), the relative growth was 0.12% (active). In addition, where the note is “measured here: growth at 30 °C”, the relative growth is -0.28%.

Consider `Cc1ccccc1-c1nc(CS(=O)(=O)CC(=O)NC(C)c2ccccc2)c(C)o1` (stereo unspecified), for which the relative growth is 101% (inactive). In addition, under “measured here: growth at 30 °C”, the relative growth is 105%.

Consider `CCOC(=O)c1cnc(SCSc2nc3ccccc3s2)nc1N`, for which the relative growth is 86.4% (inactive). Also, the relative growth (measured here: growth at 30 °C) came to 87%.

Regarding `COC(=O)c1ccc(NS(=O)(=O)c2cc(C(=O)OC)n(C)c2)cc1`, the relative growth is 106% (inactive). Besides, the relative growth (measured here: growth at 30 °C) worked out at 88%.

Turning to `Cc1ccc(CNC(=O)c2ccc(CS(=O)Cc3cccc(Cl)c3)o2)cc1` (stereo unspecified), the relative growth is 116% (inactive). The relative growth (measured here: growth at 30 °C) was found to be 82.8%.

For the compound `C=CCNC(=O)c1ccc(S(=O)(=O)N(CC)c2ccccc2)cc1`, the relative growth was 99.8% (inactive). For the same compound, the relative growth (measured here: growth at 30 °C) came out at 91%.

As to `Cc1c(/C=C/C(=O)Oc2ccc(C#N)cc2)sc2ccccc12`, the relative growth was 110% (inactive). Moreover, under “measured here: growth at 30 °C”, the relative growth was 87.3%.

In the case of `O=C(CSc1ccccn1)Nc1cc(C(F)(F)F)cc(C(F)(F)F)c1`, the relative growth was 112% (inactive). Moreover, the relative growth (measured here: growth at 30 °C) was found to be 86.3%.

Regarding `O=C(NCCc1ccccc1)c1ccc(C(=O)c2ccccc2)o1`, the relative growth was 99.2% (inactive). The relative growth (measured here: growth at 30 °C) worked out at 94.2%.

For the compound `CN(C)c1ccc(Nc2nc3ccccc3nc2NS(=O)(=O)c2cccs2)cc1`, the relative growth was 105% (inactive). In addition, the relative growth (measured here: growth at 30 °C) was determined as 95.9%.

As to `CCn1nc(-c2cccs2)cc1C(=O)N(C)C`, the relative growth is 105% (inactive). Also, under “measured here: growth at 30 °C”, the relative growth stood at 86.8%.

Regarding `CS(=O)(=O)NCCNc1cc(-c2ccccc2)nc2ccccc12`, the relative growth is 99.5% (inactive). In addition, the relative growth (measured here: growth at 30 °C) came out at 72.5%.

In the case of `Cc1ccc2nc(Nc3ccccc3)cc(C)c2c1`, the relative growth was 75.4% (inactive). Further, for the setting “measured here: growth at 30 °C”, the relative growth amounted to 74.3%.

Regarding `O=S(=O)(NCCC12CC3CC(CC(C3)C1)C2)c1cc(Cl)ccc1Cl`, the relative growth was 80.5% (inactive). Moreover, the relative growth (measured here: growth at 30 °C) was found to be 66.9%.

On to `NC(=O)N/N=C1/C=C(c2ccccc2)C(O)(c2ccccc2)C1` (stereo unspecified), for which the relative growth is 109% (inactive). Also, the relative growth (measured here: growth at 30 °C) turned out to be 91.3%.

On to `CC(=O)Oc1cccc2c1C(=O)C=CC2=O`, for which the relative growth was 2.55% (active). The relative growth (measured here: growth at 30 °C) amounted to 1.59%.

For `Cc1oc2c(F)c(F)c(F)c(F)c2c1S(=O)(=O)Nc1cccc(C(F)(F)F)c1`, the relative growth is 8.52% (active). Also, the relative growth (measured here: growth at 30 °C) came to 1.85%.

In the case of `O=C(Nc1cccc(Cl)c1)Nc1ccccn1`, the relative growth was 61.4% (inactive). The relative growth (measured here: growth at 30 °C) turned out to be 70%.

Regarding `O=C(NCC12CC3CC(CC(C3)C1)C2)c1cc(-c2ccccc2O)no1`, the relative growth was 105% (inactive). Further, under “measured here: growth at 30 °C”, the relative growth was 101%.

Take `CCOC(=O)c1oc2nc(-c3ccccc3)cc(-c3ccco3)c2c1N`: the relative growth was 97.1% (inactive). In addition, where the note is “measured here: growth at 30 °C”, the relative growth was found to be 91.1%.

As to `CC(=O)Oc1ccc(OC(C)=O)c2c1C1C=CC2CC1`, the relative growth was 105% (inactive). In addition, the relative growth (measured here: growth at 30 °C) is 99.4%.
